Data from PubChem BioAssay (EPA / NIEHS).
Records with an inconclusive call do not appear. Active and inactive are the calls of the source. Rule for the calls: active = hit-call score of the fitted dose curve at least 0.9, where 1 is the maximum; inconclusive = response in the unintended direction; inactive = score below 0.9.

Assay: ACEA_ER_AUC_viability: ACEA Biosciences xCELLigence Real-Time Cell Analysis on Estrogen Receptor Agonism for Viability (AID 2283782);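 note: hit means loss of impedance signal meaning reduced cell growth or viability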
How it was run: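 Viability endpoint: reduced impedance area under the curve relative to DMSO, recorded by real-time electrode sensing over ~80 h of continuous exposure. Duplicate plates of T47D in hormone-depleted medium; eight concentrations, 1:4 dilutions, 100 uM maximum.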

| SMILES | outcome | AC50 |
| --- | --- | --- |
| CCCCCCCCCC(=O)OCC | inactive | – |
| N#CCCNCCC#N | inactive | – |
| C=CCOCC(O)CO (stereo not drawn) | inactive | – |
| CN(C)CCC=C1c2ccccc2CCc2ccccc21 | – | 26.2 µM (active) |
| O=C1OCc2ccccc21 | inactive | – |
| C=CC(=O)OCC(CO)(COC(=O)C=C)COC(=O)C=C | – | 2.64 µM (active) |
| CCOC(=O)C=Cc1ccccc1 | inactive | – |
| CCCCCCCCCCCCN1CCOCC1 | – | 80.3 µM (active) |
| CCC(CC)CO | inactive | – |
| C1COCO1 | inactive | – |
| O=C(O)C(F)(F)OC(F)(F)C(F)(F)OC(F)(F)C(F)(F)C(F)(F)C(F)(F)F | inactive | – |
| C=C(C)C(=O)OCCC(F)(F)C(F)(F)C(F)(F)C(F)(F)C(F)(F)C(F)(F)C(F)(F)C(F)(F)F | inactive | – |
| CCO[Si](CCC#N)(OCC)OCC | inactive | – |
